Assay results published in ChEMBL document CHEMBL1157539, “Thousands of chemical starting points for antimalarial lead identification” (Nature, 2010).

Each compound was assayed on HepG2 (assay: GSK_TCMDC: Percent inhibition of human HepG2 cell line. Test compounds present at 10uM.).
Format: functional

Structure (SMILES) | Inhibition [%]
COc1ccc(Nc2ncc3c(-c4cccc(NC(=O)Cc5cccc(O)c5)c4)c[nH]c3n2)cc1OC | 44
CN(Cc1ccc(-c2ccc(C(F)(F)F)cc2)cc1)C(=O)Cn1c(CCc2cccc(F)c2F)cc(=O)c2ccc(OCCCN3CCCCC3)cc21.O=C(O)C(O)C(O)C(=O)O | 79
CN1CCCC1CCNCc1cccc(-c2cnc(N3CCCC(C)(C)C3)nc2)c1 (stereo not given) | 99
Cc1cc(F)ccc1Oc1nc(Nc2ccc(N3CCOCC3)c(F)c2)nc2c1S(=O)(=O)CCC2.Cl | 10
Cc1c(C)n(C2CCCC2)c2ncnc(OC3CCN(CC(=O)NC4CC4)CC3)c12 | 13
CNC(=O)c1cnc(Nc2ccc3[nH]c(=O)[nH]c3c2)nc1Nc1cccc(OC(C)C)c1.O=C(O)C(F)(F)F | 18
N#Cc1ccc(-c2ccc(C(=O)NCCCCN3CCC(c4nc5ccccc5[nH]4)CC3)cc2)cc1 | 43
O=C(Cc1ccc(Cl)cc1)NC1CCN(c2ccnc3cc(Cl)ccc23)C1.O=C(O)C(F)(F)F (stereo not given) | 13
COc1ccccc1-n1c(-c2ccc3ccccc3c2)csc1=NC(=O)c1ccccc1 | 0
COc1ccc2nccc([C@@H](O)CN3CCC(NCc4cc5cc([N+](=O)[O-])ccc5[nH]4)CC3)c2c1.O=C(O)C(=O)O | 29
CCN(CC)CCN(Cc1ccc(-c2ccc(C(F)(F)F)cc2)cc1)C(=O)Cn1c(CCc2cc(F)cc(F)c2F)nc(=O)c2ccccc21.O=C(O)C(O)C(O)C(=O)O | 36
Cc1ccc(Cl)cc1NC(=O)c1c(-c2ccccc2Cl)noc1C | 9
CC(CN(C)C)Oc1ccc2nc(-c3cccc(OCc4ccccc4)c3)[nH]c2c1C#N (stereo not given) | 57
COc1ccc(OC)c(NC(=O)c2c(-c3c(F)cccc3Cl)noc2C)c1 | 0
CCNc1cc(C(=O)N[C@@H](Cc2ccccc2)[C@H](O)CNCc2cc(C#N)ccc2OC)cc(N2CCCC2=O)c1.O=C(O)C(F)(F)F | 0
COc1ccc2nccc(N3CCC(SCCNS(=O)(=O)c4ccc5c(c4)NC(=O)CS5)C3)c2n1.Cl (stereo not given) | 20
Cc1cc(C2CCN(CCCCNC(=O)c3ccc(-c4ccc(C#N)cc4)cc3)CC2)c(C)cc1OCCO | 20
CCN1C(c2ccc(Cl)cc2)C(CNCc2ccccc2O)CC1(C)CO (stereo not given) | 47
Cc1c(-c2cccc(Br)c2)[nH]c2nc(N)nc(N)c12 | 8
COc1ccc(Nc2nc(N3CCCC3)c3ccccc3n2)cc1.Cl | 40

Structure (SMILES) | Inhibition [%]
Cc1cccc2nc(-c3ccc(-c4ccc(CNCc5cccc(N)c5)cc4)s3)[nH]c12.O=C(O)C(F)(F)F | 10
CN1CCN(c2ccc(Cl)cc2NC(=O)C2COc3ccccc3O2)CC1 (stereo not given) | 2
CS(=O)(=O)NCCCNCc1ccc(-c2ccc(-c3nc4cc(C(F)(F)F)ccc4[nH]3)cc2)cc1.O=C(O)C(F)(F)F | 25
OCC(c1ccccc1)n1c(COc2ccc(Cl)cc2)nc2c(OCCCN3CCCCC3)cccc21 (stereo not given) | 6
Cc1cccc2nc(-c3ccc(-c4cccc(NC(=O)NCc5ccccc5)c4)cc3)[nH]c12 | 25
FC(F)(F)c1ccc2[nH]c(-c3cccc(-c4cccc(CNCC5CCCO5)c4)c3)nc2c1.O=C(O)C(F)(F)F (stereo not given) | 23
CN(C)Cc1ccc2cc(NC(=O)c3ccc(-c4ccc(Cl)cc4)cc3)ccc2c1 | 21
O=[N+]([O-])c1ccc2nccnc2c1 | 0
C=CCC(C)n1ncc2c3c(N)nc(N)nc3ccc21 (stereo not given) | 66
O=C(Nc1ccc(Cn2ncc(N3CCNCC3)c(Cl)c2=O)cc1)Nc1ccc(-c2ccccc2)cc1.O=C(O)C(F)(F)F | 29
O=C(Nc1ccc(F)cc1)c1nc2ccccc2nc1Cl | 44
Cc1ccccc1C1CCN(c2ccc(C(=O)NC3CC3)cn2)CC1.O=C(O)C(F)(F)F | 17
O=C(Nc1cccc(CN2CCN(C(=O)c3cccc(Cl)c3)CC2)c1)c1ccco1.O=C(O)C(F)(F)F | 7
COc1cc(NC(=O)CCCCCCCN2CCN(C)CC2)c2ncccc2c1 | 2
COc1ccc(CN2CCC2=O)c(OC)c1 | 0
Cc1cc(N2CCCCC2)nc2ccc(NC(=O)c3cncc(Br)c3)cc12 | 0
Cl.Fc1cccc(COc2ccc(Nc3ncnc4ccc(-c5nnc(C(F)(F)F)o5)cc34)cc2Cl)c1 | 14
O=C(NCCCN1CCCCC1)c1cccc(Nc2nccc(Nc3ccc(Oc4ccccc4)cc3)n2)c1 | 47
Cc1nnc(-c2ccc3ccccc3c2)c2cn(-c3cccc([N+](=O)[O-])c3)nc12 | 29
CCC(C)(C)c1ccc(OCCCC(=O)Nc2ccc(Cl)c([N+](=O)[O-])c2)c(C(C)(C)CC)c1 | 0
